These results are taken from PubChem BioAssay (NCI).

Each structure is given as a SMILES string. This is part of a sample that, as a whole, favours compounds with a hit. Of some 83,000 tested, about 20% had one in any assay.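 For each line, cells grew in 96-well plates with the test compound present at a single concentration for 48 hours.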 Values without a mark were called inactive. Active and inactive are the calls of the source.

The subject of this assay is EKVX NSCLC. Kind of assay: NCI-60 one-dose screen, 48 h (100 = growth as untreated, 0 = no growth, -100 = all killed). The settings on record: 10 µM unless noted. The method, then:
Growth inhibition of the EKVX human Non-Small Cell Lung tumor cell line is measured as a screen for anti-cancer activity. Cells are grown in 96 well plates and exposed to the test compound for 48 hours. Compounds are tested at a single concentration, which is 10^-5 M for most compounds. The reported endpoint is percent growth (GI% or GIPRCNT), where numbers from 0 - 100% represent growth inhibition, and numbers from -100% - 0 represent cell death. For example, a value of 40 represents 60% growth inhibition. A value of 0 means no net growth occurred over the course of the experiment. A value of -40 indicates 40% of cells at the beginning of the experiment died by the end of the experiment. A value of -100 means all cells are dead at the end of the experiment.
NCI-60 Human Tumor Cell Lines Screen was performed using the standard one-dose NCI protocol, which is described in more detail at https://dtp.cancer.gov/discovery_development/nci-60/default.htm.
Compounds with GIPRCNT values below 10 were considered active. Activity score was based on GIPRCNT using the following formula: […]
Score is 0 for GIPRCNT values of 100 or above, 50 for GIPRCNT values of 0, and 100 for GIPRCNT values of -100.
Regarding `NS(=O)(=O)c1ccc(CCN2C(=O)c3cc(Cl)c(Cl)cc3C2=O)cc1`, the growth was 103%.

Take `COc1ccc(C(=O)/C=C/c2cc3ccccc3n3nnnc23)cc1`: the growth is 99.9%. Consider `N#C/C(=C\c1ccc([N+](=O)[O-])s1)c1nc2cc(Cl)ccc2s1`, for which the growth is 7.23% (active).

On to `NC(=NCCCOc1ccc(F)cc1)Nc1ccc(I)cc1`, for which the growth was 76%. Then `CCCN1[C@@H]2CC[C@H]1/C(=C\c1ccc(OC)c(OC)c1)C(=O)/C2=C/c1ccc(OC)c(OC)c1`, with 37.7%. For the compound `O=[N+]([O-])CC(c1ccccc1F)c1c[nH]c2ccccc12` (stereo not given), the growth was 79.4%. Under `COc1ccc(C(=O)c2cc(C)c(OC)c(C)c2)c(OC)c1NC(C)=O` stands 56%; under `CNC(=O)c1cccc(Cn2nc(C)c(NC(=O)c3ccc(COc4ccc(C(F)(F)F)cc4C)cc3)c2C)n1`, 37.5%.

Consider `COC(=O)C1=C(C(=O)ON)[C@@H]2C=C[C@@]1([C@@H](Cc1ccccc1)Nc1ccccc1)O2`, for which the growth is 97.7%.

In the case of `COc1cc2cc(Oc3cccc(NC(=O)Nc4cc(C(F)(F)F)cc(C(F)(F)F)c4)c3)c(C)nc2cc1OC`, the growth is 2.88% (active). Under `C#Cc1cccc(NC(=O)c2cccc(NC(=O)CCl)c2)c1` stands 86.1% [8.25 µM]; under `COc1ccc(-c2nc([C@@H](C)Sc3nc(N)cc(N)n3)c(C)s2)cc1OCCN1CCOCC1`, 105%; under `O=c1ccc(-c2nc(N3CCOCC3)c3ccccc3n2)c[nH]1`, 59.2%.

With `N/C(=N\C(N)=N\c1nc2ccccc2s1)c1cccc(Cl)c1`, the growth was 83.3%. Regarding `COc1ccc(-c2nc(S(=O)(=O)c3ccccc3)c(S(=O)CC(=O)N3CCC(C)CC3)o2)cc1` (stereo not given), the growth was 65.7%.

As to `CCN(Cc1ccccc1)c1ccc(C=O)cc1`, the growth is 106%. Regarding `COCc1cnccc1NC1CCCCCC1`, the growth is 102%.

`O=C(/C=C(O)/C=C/c1ccc(SC(F)(F)F)cc1)/C=C/c1ccc(SC(F)(F)F)cc1`: the growth is 111%. On to `COc1cccc(C(=O)NNc2nc(Cl)nc(N3CCN(C(c4ccccc4)c4ccccc4)CC3)n2)c1`, for which the growth was 89.6%.

Turning to `O=C(CCN1CCCC1)Nc1ccc2c(NCCCc3ccccc3)c3ccccc3nc2c1`, the growth was 40.8%. `COc1cc2c(-c3cc4c(cc3CNCCc3ccc5c(c3)OCO5)OCO4)cccc2c(OC)c1O`: the growth was 77.4%.

Take `C=C(C)[C@@H]1CC[C@]2(CN)CC[C@]3(C)[C@H](CC[C@@H]4[C@@]5(C)CCCNC(C)(C)[C@@H]5CC[C@]43C)[C@@H]12`: the growth is 6.81% (active). For the compound `CCc1c(Cl)nc(N)nc1Nc1ccc(C)c(C)c1`, the growth is 89.2%. On to `COc1ccc2[nH]c(O)c(/C=c3/cc4c(c(-c5ccc(F)cc5)n3)=Nc3ccccc3-4)c2c1`, for which the growth is 74.1%. Under `CC(Sc1nc2sc3c(c2c(=O)n1-c1ccc(Cl)cc1)CCCC3)C(=O)Nc1nc(-c2ccc(Br)cc2)cs1` (stereo not given) stands 90.1%; under `COc1ccc(-c2cnc3c(-c4cccc5cnccc45)cnn3c2)cc1`, 96.1%; under `CN1CCN(C(=O)[C@]23CCC(C)(C)C[C@H]2C2=CC[C@@H]4[C@@]5(C)C/C(=C/c6cccnc6)C(=O)C(C)(C)[C@@H]5CC[C@@]4(C)[C@]2(C)CC3)CC1`, 78.8%. In the case of `CCCOC(=O)N[C@H]1CCc2cc(OC)c(OC)c(OC)c2-c2ccc(SC)c(=O)cc21`, the growth was 51.5%. In the case of `COc1ccc(/C=C/c2nc(Nc3ccc(S(=O)(=O)Nc4nc(C)cc(C)n4)cc3)c3ccccc3n2)cc1`, the growth is 72%. As for `COc1cc2c(c(OC)c1OC)-c1ccc(NNC(=S)N(Cc3cccc(C[N+](Cc4cccc(CNC56CC7CC(CC(C7)C5)C6)c4)(Cc4cccc(CNC56CC7CC(CC(C7)C5)C6)c4)Cc4cccc(CN(C(=S)NNc5ccc6c(cc5=O)[C@@H](NC(C)=O)CCc5cc(OC)c(OC)c(OC)c5-6)C56CC7CC(CC(C7)C5)C6)c4)c3)C34CC5CC(CC(C5)C3)C4)c(=O)cc1[C@@H](NC(C)=O)CC2` (stereo not given in full), the growth was 44.7%.

For the compound `COc1ccccc1NC(=O)C1CC(c2ccc(F)cc2)=NO1` (stereo not given), the growth was 89.8%. Turning to `COc1ccc2nc(-c3ccc(-c4noc(-c5cc(OC)c(OC)c(OC)c5)n4)cc3)[nH]c2c1`, the growth is 91.9%.

As to `CCCCCCCC(=O)OCC/C=C/C1OC1C1OC(=O)/C=C\C=C\C(=O)N(C(C)=O)C(=O)/C=C(/C)CCC2OC2C1OC(=O)NC(C)=O` (stereo not given), the growth is 83.5%. For `COc1ccc(C(=O)CC#N)cc1`, the growth is 126%. With `COc1cc2nc(-c3ccc(C(F)(F)F)cc3)cc(OCCCN3CCCC3)c2cc1OC`, the growth was 65%. For `O=C(N/N=C/c1cc2ccccc2n2nnnc12)Nc1ccccc1`, the growth is 98%.

As to `Fc1ccc2c(-c3cncn3CCc3ccccc3)c[nH]c2c1`, the growth was 79.4%. Consider `COc1cc2nc(-c3ccc(C(F)(F)F)cc3)cc(OCCCN3CCOCC3)c2cc1OC`, for which the growth is 61.6%. For `c1ccc2c(-c3c[nH]c4ccccc34)c3c(cc2c1)[nH]c1ccccc13`, the growth is 77.4%. Under `COc1cc2oc(-c3cccc(C(=O)Nc4ccc(Br)cc4)c3)cc(=O)c2c(OC)c1OC` stands 60%.
